Bioassay records: PubChem BioAssay, National Center for Advancing Translational Sciences (NCATS)
Tau fibril ThT: tau fibrillization inhibition (ThT binding). P10636. recombinant tau K18 P301L, heparin-induced fibrillization, ThT fluorescence. Potency, µM (series often up to 57.4 µM), most hits filed as inhibitors. actives 2.1% (n = 270,000). AID 1460; also: nearly all actives have a fitted effect of over 55% in size
Target sequence (P10636 561-689 P618L limits assumed): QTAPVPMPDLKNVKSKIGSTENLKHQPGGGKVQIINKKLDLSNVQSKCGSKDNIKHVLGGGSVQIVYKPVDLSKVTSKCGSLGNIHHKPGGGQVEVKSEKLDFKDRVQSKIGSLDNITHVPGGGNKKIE
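ThT emission at 510 nm, taken 1 hr after adding 30 uM dye, quantifies aggregates formed when 20 uM heparin acts on human tau K18 P301L for 6 hr at 37 C.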
Tau fluor cs: counter-screen for tau fibril formation inhibitors | tau K18 P301L Alexa594 fluorescence, heparin fibrillization | Potency, µM (titrated, usually from 57.7 µM) | actives 0.93% (n = 280,000) | AID 1463; also: nearly all actives have a fitted effect of over 55% in size
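Human tau K18 P301L (15 uM unlabeled, 0.24 uM Alexa 594-labeled) in 100 mM sodium acetate pH 7 with 20 uM heparin, 6 hr at 37 C. ThT 30 uM added, 1 hr ambient; Alexa 594 FP and total fluorescence read at 555/632 nm.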
Tau fibril FP: inhibitors of human tau fibril formation; P10636; K18 P301L tau heparin fibrillization, Alexa594 FP, 6 h; Potency, µM (series often up to 57.7 µM), actives largely listed as inhibitors; actives 0.39% (n = 280,000); AID 1468; also: nearly all actives have a fitted effect of over 55% in size
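FP of Alexa 594-tau after heparin (20 uM) induction. Substrate: human K18 P301L, 15 uM unlabeled, 0.24 uM labeled. Buffer 100 mM sodium acetate pH 7. 6 hr, 37 C.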
HTT aggregate: mutant huntingtin aggregation inhibition. actives 1.1% (n = 220,000). Potency, µM (series often up to 46.1 µM), hits mostly inhibitors. PC12 HttQ103-GFP aggregates, Acumen cytometry, 40 h; also: nearly all actives have a fitted effect of over 60% in size
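PC12 cells stably carrying ecdysone-inducible HTT exon 1 Q103–GFP were induced with tebufenozide (100 nM final) and treated with library compounds in titration. GFP aggregates in lysates were counted by laser scanning cytometry.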
HTT ATP protect: cytoprotection in Huntington HTT-Q103 PC12 cell model; PC12 HTT-Q103 induced, cytoprotection, ATP luminescence, 40 h; Potency, µM (top dose mostly 56.4 µM), most hits filed as activators; AID 1471; actives 0.14% (n = 230,000); also: nearly all actives have a fitted effect of over 45% in size
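Huntington model: PC12 line, ecdysone-inducible HTTQ103 exon1–GFP, tebufenozide 100 nM. Test articles in a dose series. Endpoint luminescence from cellular ATP.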
Each line names hits and unclear results; the compound was inactive in the other large screens; [ ] = dose if it differs, or a comment. Most compounds without a hit are left out; they make up all but 3.7% or so of the library. Calls follow the shape of the dose curve; as a rule, active = well fitted curve in the direction sought with a large enough effect; inconclusive = small, poorly fitted or top-dose-only effect, or another doubt; inactive = no such curve, though single readings can be large; an effect the other way counts as inactive or inconclusive.

Cc1ccc(N2C(=O)C3C(C2=O)C(C(=O)c2ccc(Cl)cc2)N2CCCC32)cc1 (stereo unspecified)	Tau fibril ThT inconclusive, HTT aggregate inconclusive
COC(=O)c1ccc(CC(=O)c2ccc(O)cc2O)o1	Tau fibril ThT inconclusive, Tau fluor cs inconclusive
CCOC(=O)c1nn(-c2ccc(F)cc2)c(-c2ccccc2)c1C(=O)c1ccccc1	none
Cc1ccc(C(c2nnnn2C2CCCCC2)N(C)C2CCCCC2)cc1 (stereo unspecified)	HTT aggregate 11µM
C=CC1=C2C=C(C3CC3)N(C3CCCCC3)C=C2C(=O)C(C)(OC(=O)c2ccco2)C1=O (stereo unspecified)	none (no result: HTT aggregate)
CCn1c(C)cc(/C=C2/SC(=S)NC2=O)c1C	Tau fibril ThT 13µM, HTT aggregate inconclusive
CC(C)(C)CC(C)(C)c1ccc(OCCO)cc1	none (no result: Tau fibril ThT, Tau fluor cs, Tau fibril FP)
O=[N+]([O-])c1ccc(N2CCCC2)cc1NC1CC1	Tau fibril ThT 14µM
CC(C)c1ccc(CNc2cc(N3CCCC3)ccc2[N+](=O)[O-])cc1	Tau fibril ThT inconclusive
Cc1ccc(N2CCN(C(=O)Nc3cn(CC(C)C)c(=O)c4ccccc34)CC2)c(C)c1	Tau fibril ThT inconclusive (no result: HTT aggregate, HTT ATP protect)
CC(=O)OC1CC(OC(C)=O)[C@]2(C)C(CC(=O)[C@]3(C)C2CC[C@@]2(C)C(c4ccoc4)OC(=O)C4O[C@@]423)C1(C)C (stereo partly specified)	Tau fibril ThT 25µM, Tau fibril FP 32µM (no result: HTT aggregate)
COc1c(O)cc2oc3cc(O)c(CC=C(C)C)c(O)c3c(=O)c2c1CC=C(C)C	Tau fibril ThT inconclusive, Tau fluor cs 2.8µM[quencher], Tau fibril FP 2.8µM (no result: HTT aggregate)
O=C(O)CCC(=O)N1N=C(c2c(-c3ccccc3)c3cc(Cl)ccc3[nH]c2=O)CC1c1cccs1 (stereo unspecified)	HTT ATP protect 2.8µM
Cc1cc(/C=C2\SC(=S)NC2=O)c(C)n1-c1cccc(O)c1	Tau fibril ThT 16µM, Tau fluor cs inconclusive
CSC1=C(C#N)C(c2ccc(C(C)C)cc2)CC(=O)N1 (stereo unspecified)	none
COc1ccc(NC(=O)/C(Cl)=C(/Cl)S(=O)(=O)Cc2ccc(C)cc2)cn1	Tau fibril ThT 8.91µM, Tau fibril FP inconclusive
CC(C)(C)c1nc(Sc2ccc([N+](=O)[O-])cn2)n[nH]1	none (no result: Tau fibril ThT)
Cc1cccc(/C=C/C(=O)c2cc(Br)ccc(=O)c2O)c1	Tau fibril ThT 14µM, Tau fluor cs inconclusive, Tau fibril FP inconclusive
CCS(=O)(=O)N1CCC(c2nc(-c3ccc(C(F)(F)F)cc3)no2)CC1	HTT aggregate 11.2µM
Cc1nc2c(=O)n(C)c(=O)n(C)c2nc1Cl	HTT aggregate 10µM
O=C(Nc1cccc(C(F)(F)F)c1)N1CCC(c2nc(-c3ccc(F)cc3)no2)CC1	Tau fluor cs inconclusive, Tau fibril FP inconclusive, HTT aggregate 22.4µM
COC(=O)c1ccc(NC(=O)CCn2cccn2)cc1	none (no result: HTT aggregate, HTT ATP protect)
N#CC1=C(SCC(=O)c2ccc(Br)cc2)NC2=C(C(=O)CCC2)C1c1ccco1 (stereo unspecified)	Tau fibril ThT 14µM, Tau fluor cs inconclusive
Cc1cc(=O)cc2oc3cc(N)c(-c4c(C)cc(O)cc4O)c(C)c3nc1-2	Tau fibril ThT 14µM, Tau fluor cs inconclusive, Tau fibril FP 22µM (no result: HTT aggregate)
N#C/C(=C\c1ccc(C(=O)O)cc1)c1nc2sc3c(c2c(=O)[nH]1)CCCC3	Tau fibril ThT 14.1µM, Tau fluor cs inconclusive
CCOC(=O)c1sc2ccccc2c1S(=O)(=O)Nc1ccc(CC)cc1	none (no result: HTT aggregate, HTT ATP protect)
Cc1[nH]n(-c2ccccc2)c(=O)c1/C=N/N1C(=O)c2cccc3cccc(c23)C1=O	Tau fibril ThT 22µM, Tau fluor cs inconclusive
C=CCOC(=O)C1=C(C)NC(SCC(=O)Nc2nccs2)=C(C#N)C1c1ccc(Cl)cc1 (stereo unspecified)	Tau fluor cs 10µM[quencher], Tau fibril FP inconclusive
CN(C)c1ccc(C2NCCS2)cc1 (stereo unspecified)	Tau fibril ThT 28µM, Tau fibril FP inconclusive
CCOC(=O)Cc1nnc(NC(=O)c2ccccc2OC)s1	none
COC/C=C/C1=CC2=CC(=O)C(C)(OC(=O)c3cnc4ccccc4n3)C(=O)C2=CN1Cc1ccc2c(c1)OCO2 (stereo unspecified)	Tau fibril ThT inconclusive (no result: HTT aggregate)
CCOc1cc(S(=O)(=O)N2CCN(Cc3ccccc3)CC2)ccc1Br	HTT aggregate 11.2µM
Cc1[nH]c2ccccc2c1CCN(Cc1cccnc1)C(=S)Nc1cccc(F)c1	Tau fluor cs inconclusive, Tau fibril FP inconclusive
Cc1ccc(C)c(Nc2nc(-c3ccccc3)c3cc(Br)ccc3n2)c1	Tau fibril ThT inconclusive (no result: HTT aggregate, HTT ATP protect)
O=C(c1cnn2c1NC(c1ccco1)CC2C(F)(F)F)N1CCN(c2cccc(Cl)c2)CC1 (stereo unspecified)	Tau fibril ThT inconclusive, HTT aggregate 22µM
CC(=O)c1ccc(NC(=O)CSc2nnc(-c3ccco3)c(-c3ccco3)n2)cc1	Tau fibril ThT 3.98µM, Tau fluor cs inconclusive, Tau fibril FP 8.91µM
Cc1cc(/C=N/n2cnnc2)c(C)n1-c1ccc(Cl)cc1	Tau fibril FP inconclusive
CCCCCCCCCCCCCCC1CO1 (stereo unspecified)	none (no result: Tau fibril ThT, Tau fluor cs, Tau fibril FP, HTT aggregate)
COC(=O)C(C(=O)OC)c1ccc(NC(=O)c2cccc(Cl)c2)cc1	none
CCCc1nc2ccccc2c(=O)n1/N=C/c1ccccc1O	HTT aggregate 10µM
CC(=O)Nc1cccc(C(=O)OC(C(=O)c2ccc(C)c(C)c2)c2ccccc2)c1 (stereo unspecified)	Tau fluor cs inconclusive, Tau fibril FP 15.8µM
